We go through 45 molecules from PubChem BioAssay AID1490 (National Center for Advancing Translational Sciences (NCATS), 2009).

Screen size: about 310,000 compounds; about 11,000 (3.5%) were called active. Inconclusive results (about 4%) are left out. The sample holds actives, similar compounds and a random draw of the others, so the mix is not that of the screen. Some structures have more than one record in an assay (separate samples or runs), and their calls can disagree. A number with no mark means an inactive call. The call rests on the fitted dose curve; in most records, active means well fitted inhibition curve with a large enough effect; inconclusive means small, poorly fitted or top-dose-only effect, or another doubt; inactive means no such curve, though single readings can be large or run the other way.
Potency means the concentration at half of the fitted maximal effect.

This assay has as its target 4'-phosphopantetheinyl transferase ffp (Bacillus subtilis) (UniProt Q9F4F7). In words: qHTS Assay for Inhibitors of Bacillus subtilis Sfp phosphopantetheinyl transferase (PPTase).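 Further: the enzyme is Sfp with the accession as filed and its product quenches rhodamine fluorescence.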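 On largest response in the series, negative = inhibition: 0% = enzyme reaction without inhibitor and -100% = no enzyme wells.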 Conditions: Biochemical Sfp PPTase activity. The method in brief:
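Fluorescence-quenching assay with 15 nM Sfp, 5 uM rhodamine-CoA and 12.5 uM BHQ-2-labelled ybbR peptide in pH 7.6 Hepes/MgCl2 buffer. Enzyme was pre-incubated with compound for 15 min at room temperature. Rate was taken from the 30-min fluorescence change (525/598 nm).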
A general note: In qHTS, concentration-response curves come from the screen itself.
Turning to `Cc1cc(C)c2c(-c3ccc(F)cc3)c(C#N)c(=O)n(C)c2n1`, the largest response in the series, negative = inhibition was 10.3%.

On to `COc1ccc(CCNC(=O)CCCCCNC(=O)N2CCn3c2nc2ccccc23)cc1OC`, for which the largest response in the series, negative = inhibition was 4.84%.

Turning to `Cc1ccc(C2C3=C(Nc4[nH]n(-c5ccccc5)c(=O)c42)c2ccccc2C3=O)cc1` (stereo unspecified), the largest response in the series, negative = inhibition was -4.89%.

As for `Cc1cc(=O)[nH]c(SCC(N)=O)c1C#N`, the largest response in the series, negative = inhibition is -20.3%.

Turning to `CCN1C(=O)/C(=C2/Sc3ccccc3N2CCCS(=O)(=O)O)SC1=S`, the Potency is 79.4 µM (active) and the largest response in the series, negative = inhibition is 8.36%.

With `CC(C)C[C@@H](CC(=O)N[C@@H](CCC(=O)O)CC(=O)O)NC(=O)[C@@H]1CCCC[C@H]1NC(=O)C[C@@H](NC(=O)C[C@H](Cc1c[nH]c2ccccc12)NC(=O)[C@@H]1CCCC[C@H]1N)C(C)C`, the largest response in the series, negative = inhibition was -18.7%.

In the case of `COc1ccc(N2CCN(S(=O)(=O)c3cc(Br)cnc3N)CC2)cc1`, the largest response in the series, negative = inhibition was 7.84%.

Turning to `C/C=C/C(=O)Nc1nnc(C(C)C)s1`, the largest response in the series, negative = inhibition is -3.92%.

As for `O=C(Nc1ccccc1Cl)/C(Cl)=C(\Cl)S(=O)c1ccccc1` (stereo unspecified), the Potency was 6.31 µM (active).

Regarding `Cc1ccc(C(=O)N2CCC(n3nccc3NC(=O)Nc3cccc(F)c3)CC2)cn1`, the largest response in the series, negative = inhibition is 4.54%.

Consider `COc1ccc2c(c1)O[C@@H](c1ccc3c(c1)OCO3)[C@H](OC(=O)NCCc1ccc(OC)c(OC)c1)C2=O`, for which the largest response in the series, negative = inhibition was 6.18%.

For `O=C(N/C(=C\c1ccc(O)cc1)C(=O)N1CCCCC1)c1ccccc1`, the largest response in the series, negative = inhibition is 11.6%.

With `CC(=O)CCC(=O)c1ccc2ccccc2c1`, the largest response in the series, negative = inhibition was 7.52%.

In the case of `O=c1nc(N/N=C/c2ccco2)cn[nH]1`, the Potency was 31.6 µM (active).

As to `Cc1cccc(N2C(=O)CC(SC(N)=Nc3ccccc3)C2=O)c1` (stereo unspecified), the largest response in the series, negative = inhibition was 10.8%.

In the case of `CN1CCN(C(=O)c2ccccc2NC(=O)COc2ccccc2Cl)CC1`, the largest response in the series, negative = inhibition is 18.2%.

For `Cc1ccc(OCC(=O)NC(C)c2ccccc2)cc1C` (stereo unspecified), the largest response in the series, negative = inhibition was -3.78%.

`COc1cc(OC)c(C(=O)N2CCCC2)cc1OC`: the largest response in the series, negative = inhibition is 10.6%.

With `C/C(CC(=O)NC(C)c1ccccc1)=N\NC(N)=S` (stereo unspecified), the Potency was 79.4 µM (active).

For the molecule `CN(C)/C=C1/C(=O)Nc2ccccc21`, the largest response in the series, negative = inhibition was -6.73%.

For the molecule `CSc1sc(C(=O)NC(=O)NCc2cccnc2)c(C)c1-c1ccon1`, the largest response in the series, negative = inhibition was 9.79%.

Take `CCCCC(C(=O)NC(C)(C)C)N(Cc1ccccc1)C(=O)c1snc(C(N)=O)c1N` (stereo unspecified): the largest response in the series, negative = inhibition is 3.56%.

Regarding `COc1ccc(C2c3[nH]c4ccccc4c3C[C@H]3C(=O)N(CC(C)C)CC(=O)N23)c(OC)c1` (stereo partly specified), the largest response in the series, negative = inhibition was -0.0198%.

With `O=C(Nc1cccnc1Cl)c1cc(-c2cccc(Cl)c2)on1`, the largest response in the series, negative = inhibition is -6.07%.

As for `COc1cc(Cl)c(C)cc1NC(=O)CN1CCCCCC1`, the largest response in the series, negative = inhibition was 1.55%.

`CC1(C)Cc2c(sc(NC(=O)C(=O)NCC3CCCO3)c2C(=O)O)CO1` (stereo unspecified): the largest response in the series, negative = inhibition is 8.68%.

Regarding `COC(=O)C1CCN(C(=O)c2ccc3oc(Cc4ccc(Cl)cc4)nc3c2)CC1`, the largest response in the series, negative = inhibition is 16.5%.

As for `Cc1cc(C)n(-c2nc(O)cc(=O)[nH]2)n1`, the Potency is 15.8 µM (active).

In the case of `COc1ccccc1C(=O)N1CC2(C)CC1CC(C)(C)C2` (stereo unspecified), the largest response in the series, negative = inhibition is 23.6%.

For `CC(=O)Nc1cccc(-c2csc(Nc3cccc(C)n3)n2)c1`, the Potency was 79.4 µM (active).

On to `CC(NS(=O)(=O)c1ccc(Br)cc1)C(=O)NCC1CCCO1` (stereo unspecified), for which the largest response in the series, negative = inhibition is 16.5%.

For the molecule `CSc1n[nH]c(=S)n1N`, the Potency is 44.7 µM (active).

For `CC(C)OCCCNC(=O)CN1C(=O)/C(=C/c2ccccc2F)Oc2ccccc21`, the largest response in the series, negative = inhibition was -3.78%.

With `O=[N+]([O-])c1ccc(N2CCN(c3ccc(O)cc3)CC2)c(Cl)c1`, the Potency is 50.1 µM (active).

With `COc1cc(CNCc2ccc(OC)c3ccccc23)cc(OC)c1OC`, the largest response in the series, negative = inhibition was -22.2%.

As to `Cc1cc(C(F)F)nn1CC(=O)NC1CCCCCC1`, the largest response in the series, negative = inhibition is 15.4%.

For the molecule `CCC(C(=O)OC)n1cnc2scc(-c3ccc(C)cc3)c2c1=O` (stereo unspecified), the largest response in the series, negative = inhibition is 6.01%.

With `COc1ccc(N2C(=O)CC(Sc3n[nH]c(-c4ccc(C)cc4)n3)C2=O)cc1` (stereo unspecified), the Potency was 25.1 µM (active).

For `COc1cc(S(=O)(=O)N2CCN=C2c2ccccc2)ccc1Cl`, the largest response in the series, negative = inhibition is 14%.

Turning to `COC(=O)c1cnn2c(C(F)(F)F)cc(-c3ccco3)nc12`, the largest response in the series, negative = inhibition is -3.33%.

With `Cc1cc(Cl)nc(NC(=O)Nc2cccc(Cl)c2)n1`, the largest response in the series, negative = inhibition was -3.29%.

`NC(=O)C[C@@H]1NC(=O)CNC(=O)c2cc([N+](=O)[O-])cc(I)c2NCCC(C(N)=O)NC1=O` (stereo partly specified): the largest response in the series, negative = inhibition was -12.4%.

As for `Cn1cc(C(=O)c2ccc(Cl)cc2Cl)cc1C(=O)NN`, the largest response in the series, negative = inhibition is 10.1%.

Turning to `Cn1c(=O)n(Cc2ccco2)c(=N)c2c3c(sc21)CCCC3`, the largest response in the series, negative = inhibition was -9.41%.

Turning to `O=C(Oc1ccc(F)cc1)N1CCOCC1`, the largest response in the series, negative = inhibition is 11.2%.
